{
  "source": "the supplement of paper PMC12067093",
  "about": "“Discovery and optimisation of a covalent ligand for TRIM25 and its application to targeted protein ubiquitination” (Chemical Science, 2025)",
  "compound": "CC1Cc2ccccc2N1C(=O)C1CCCN(C1)C(=O)CCl (mixture of isomers) [TRIM25 ligand 11 (diastereomer mixture)]",
  "experiment": "probe-labelled cysteine peptide fold change vs DMSO (competition) (log2 fold change); higher = less target engagement (more negative = stronger competition)",
  "details": "THP-1, incubation time: 4 h",
  "note": "The full data set covers some 21,000 targets. This sample favours those with the largest changes.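 Also: competitive chemoproteomic profiling in live THP-1 cells with an iodoacetamide desthiobiotin (IA-DTB) probe, comparing probe-labelled peptide intensities in compound-treated cells against DMSO-treated controls.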",
  "data": [
    {"target": "DDX28_Q9NUL7_453_DILLCTDIASR (UniProt Q9NUL7)", "sequence (Q9NUL7 whole entry, looked up)": "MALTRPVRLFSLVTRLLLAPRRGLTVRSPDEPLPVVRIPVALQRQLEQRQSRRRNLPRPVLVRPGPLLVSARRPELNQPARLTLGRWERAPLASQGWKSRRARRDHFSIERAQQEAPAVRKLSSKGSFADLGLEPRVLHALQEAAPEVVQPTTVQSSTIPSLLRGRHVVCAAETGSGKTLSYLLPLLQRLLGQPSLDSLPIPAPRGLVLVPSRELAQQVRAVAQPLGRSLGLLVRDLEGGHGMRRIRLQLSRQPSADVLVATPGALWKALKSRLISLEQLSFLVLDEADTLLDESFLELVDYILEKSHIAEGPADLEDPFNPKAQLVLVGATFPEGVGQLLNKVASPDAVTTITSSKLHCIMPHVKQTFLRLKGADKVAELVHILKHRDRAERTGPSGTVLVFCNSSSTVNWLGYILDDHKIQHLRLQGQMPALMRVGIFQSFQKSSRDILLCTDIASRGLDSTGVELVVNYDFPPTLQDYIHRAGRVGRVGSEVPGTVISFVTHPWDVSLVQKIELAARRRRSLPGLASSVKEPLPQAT", "values": [
      {"measurement": "probe-labelled cysteine peptide fold change", "setting": "10 µM", "value": 0.0908},
      {"measurement": "probe-labelled cysteine peptide fold change", "setting": "50 µM", "value": 0.0393}
    ]},
    {"target": "DDX58_O95786_428_NTDEALDYICK (UniProt O95786)", "values": [
      {"measurement": "probe-labelled cysteine peptide fold change", "setting": "10 µM", "value": 0.0328},
      {"measurement": "probe-labelled cysteine peptide fold change", "setting": "50 µM", "value": 0.169}
    ]},
    {"target": "DHX37_Q8IY37_766_LSCPITALGR (UniProt Q8IY37)", "values": [
      {"measurement": "probe-labelled cysteine peptide fold change", "setting": "10 µM", "value": -0.0635},
      {"measurement": "probe-labelled cysteine peptide fold change", "setting": "50 µM", "value": 0.0316}
    ]},
    {"target": "DOCK8_Q8NF50_590_IQFMCGEDASNAMPVIFGK (UniProt Q8NF50)", "values": [
      {"measurement": "probe-labelled cysteine peptide fold change", "setting": "10 µM", "value": -0.02},
      {"measurement": "probe-labelled cysteine peptide fold change", "setting": "50 µM", "value": 0.209}
    ]},
    {"target": "DDX42_Q86XP3_339+346_ELCQQIHAECK (UniProt Q86XP3)", "sequence (Q86XP3 whole entry, looked up)": "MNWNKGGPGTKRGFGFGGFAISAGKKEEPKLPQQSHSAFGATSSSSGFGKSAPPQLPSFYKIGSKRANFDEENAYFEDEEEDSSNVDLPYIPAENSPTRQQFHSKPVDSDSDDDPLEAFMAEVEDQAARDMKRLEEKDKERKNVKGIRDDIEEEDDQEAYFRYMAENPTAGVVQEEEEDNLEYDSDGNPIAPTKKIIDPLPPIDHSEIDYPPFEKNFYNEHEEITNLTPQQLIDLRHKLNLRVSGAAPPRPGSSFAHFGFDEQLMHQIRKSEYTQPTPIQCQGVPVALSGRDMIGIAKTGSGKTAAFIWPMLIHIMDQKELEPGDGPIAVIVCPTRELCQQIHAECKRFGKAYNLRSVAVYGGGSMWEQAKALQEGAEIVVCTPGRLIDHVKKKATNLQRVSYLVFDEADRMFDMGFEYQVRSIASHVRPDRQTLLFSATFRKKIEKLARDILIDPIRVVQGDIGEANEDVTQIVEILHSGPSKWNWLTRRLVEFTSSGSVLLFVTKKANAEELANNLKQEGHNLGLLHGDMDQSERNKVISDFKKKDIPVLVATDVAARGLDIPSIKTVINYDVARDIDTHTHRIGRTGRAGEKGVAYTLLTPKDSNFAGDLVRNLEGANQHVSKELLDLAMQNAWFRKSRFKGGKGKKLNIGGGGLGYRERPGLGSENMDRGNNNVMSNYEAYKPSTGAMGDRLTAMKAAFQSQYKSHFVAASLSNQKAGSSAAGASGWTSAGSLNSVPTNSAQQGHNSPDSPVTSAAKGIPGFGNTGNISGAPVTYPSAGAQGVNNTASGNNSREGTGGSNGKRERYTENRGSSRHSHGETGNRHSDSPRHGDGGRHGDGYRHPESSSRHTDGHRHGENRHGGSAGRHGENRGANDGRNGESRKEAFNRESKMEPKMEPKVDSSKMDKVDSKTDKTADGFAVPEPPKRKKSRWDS", "values": [
      {"measurement": "probe-labelled cysteine peptide fold change", "setting": "10 µM", "value": -0.0625},
      {"measurement": "probe-labelled cysteine peptide fold change", "setting": "50 µM", "value": -0.045}
    ]},
    {"target": "CSNK1A1_P48729_249_MSTPVEVLCK (UniProt P48729)", "values": [
      {"measurement": "probe-labelled cysteine peptide fold change", "setting": "10 µM", "value": -0.305},
      {"measurement": "probe-labelled cysteine peptide fold change", "setting": "50 µM", "value": -0.401}
    ]},
    {"target": "DENND3_A2RUS2_1094_DTSTSFLAFQLLPEEEQLWAACAGR (UniProt A2RUS2)", "sequence (A2RUS2 whole entry, looked up)": "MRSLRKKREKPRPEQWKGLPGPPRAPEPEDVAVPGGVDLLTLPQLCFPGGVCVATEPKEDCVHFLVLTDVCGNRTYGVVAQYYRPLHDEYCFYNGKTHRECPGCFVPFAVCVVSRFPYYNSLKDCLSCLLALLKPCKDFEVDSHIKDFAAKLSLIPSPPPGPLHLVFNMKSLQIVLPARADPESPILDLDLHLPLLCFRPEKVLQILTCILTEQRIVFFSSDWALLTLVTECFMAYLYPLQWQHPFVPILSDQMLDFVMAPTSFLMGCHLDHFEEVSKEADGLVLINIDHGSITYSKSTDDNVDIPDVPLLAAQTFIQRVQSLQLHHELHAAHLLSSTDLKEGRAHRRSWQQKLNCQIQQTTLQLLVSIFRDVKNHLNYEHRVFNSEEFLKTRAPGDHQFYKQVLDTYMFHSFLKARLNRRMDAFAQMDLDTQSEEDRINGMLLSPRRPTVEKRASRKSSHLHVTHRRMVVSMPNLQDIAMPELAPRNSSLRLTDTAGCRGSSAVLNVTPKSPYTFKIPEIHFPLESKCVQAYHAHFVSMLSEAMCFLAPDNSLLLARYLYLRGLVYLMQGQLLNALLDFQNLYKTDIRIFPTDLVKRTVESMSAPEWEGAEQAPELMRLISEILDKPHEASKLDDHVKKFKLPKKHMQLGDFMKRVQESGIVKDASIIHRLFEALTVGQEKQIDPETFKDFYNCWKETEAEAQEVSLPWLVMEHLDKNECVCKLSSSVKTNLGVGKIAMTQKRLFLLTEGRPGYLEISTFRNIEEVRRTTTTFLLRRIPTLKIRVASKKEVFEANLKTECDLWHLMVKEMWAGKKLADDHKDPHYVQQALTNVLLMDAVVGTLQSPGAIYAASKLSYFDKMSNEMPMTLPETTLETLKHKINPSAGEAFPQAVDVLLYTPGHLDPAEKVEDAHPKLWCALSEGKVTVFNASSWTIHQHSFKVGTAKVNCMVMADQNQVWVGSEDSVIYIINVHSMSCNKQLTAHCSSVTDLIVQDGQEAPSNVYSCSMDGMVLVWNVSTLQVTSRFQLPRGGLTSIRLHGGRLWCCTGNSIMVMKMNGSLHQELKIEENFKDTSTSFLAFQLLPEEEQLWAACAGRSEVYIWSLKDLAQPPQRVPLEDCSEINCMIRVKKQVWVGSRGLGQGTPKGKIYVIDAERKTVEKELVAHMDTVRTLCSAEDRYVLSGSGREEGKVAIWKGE", "values": [
      {"measurement": "probe-labelled cysteine peptide fold change", "setting": "10 µM", "value": 1.22},
      {"measurement": "probe-labelled cysteine peptide fold change", "setting": "50 µM", "value": -0.0979}
    ]},
    {"target": "DMRT1_Q9Y5R6_105_CNLIAER (UniProt Q9Y5R6)", "values": [
      {"measurement": "probe-labelled cysteine peptide fold change", "setting": "10 µM", "value": 1.19},
      {"measurement": "probe-labelled cysteine peptide fold change", "setting": "50 µM", "value": 0.0204}
    ]},
    {"target": "DAZAP1_Q96EP5_63_DPNCVGTVLASR (UniProt Q96EP5)", "values": [
      {"measurement": "probe-labelled cysteine peptide fold change", "setting": "10 µM", "value": 0.186},
      {"measurement": "probe-labelled cysteine peptide fold change", "setting": "50 µM", "value": 0.402}
    ]},
    {"target": "DHX15_O43143_774_IAPQYYDMSNFPQCEAKR (UniProt O43143)", "values": [
      {"measurement": "probe-labelled cysteine peptide fold change", "setting": "10 µM", "value": -0.432},
      {"measurement": "probe-labelled cysteine peptide fold change", "setting": "50 µM", "value": -0.211}
    ]},
    {"target": "DPYSL2_Q16555_133_SCCDYSLHVDISEWHK (UniProt Q16555)", "values": [
      {"measurement": "probe-labelled cysteine peptide fold change", "setting": "10 µM", "value": 0.131},
      {"measurement": "probe-labelled cysteine peptide fold change", "setting": "50 µM", "value": -0.000105}
    ]},
    {"target": "DCTN1_Q14203_677_YEHALSQCSVDVYKK (UniProt Q14203)", "values": [
      {"measurement": "probe-labelled cysteine peptide fold change", "setting": "10 µM", "value": -0.0153},
      {"measurement": "probe-labelled cysteine peptide fold change", "setting": "50 µM", "value": 0.149}
    ]},
    {"target": "CPNE2_Q96FN4_265_DSVPLEFECINPK (UniProt Q96FN4)", "sequence (Q96FN4 whole entry, looked up)": "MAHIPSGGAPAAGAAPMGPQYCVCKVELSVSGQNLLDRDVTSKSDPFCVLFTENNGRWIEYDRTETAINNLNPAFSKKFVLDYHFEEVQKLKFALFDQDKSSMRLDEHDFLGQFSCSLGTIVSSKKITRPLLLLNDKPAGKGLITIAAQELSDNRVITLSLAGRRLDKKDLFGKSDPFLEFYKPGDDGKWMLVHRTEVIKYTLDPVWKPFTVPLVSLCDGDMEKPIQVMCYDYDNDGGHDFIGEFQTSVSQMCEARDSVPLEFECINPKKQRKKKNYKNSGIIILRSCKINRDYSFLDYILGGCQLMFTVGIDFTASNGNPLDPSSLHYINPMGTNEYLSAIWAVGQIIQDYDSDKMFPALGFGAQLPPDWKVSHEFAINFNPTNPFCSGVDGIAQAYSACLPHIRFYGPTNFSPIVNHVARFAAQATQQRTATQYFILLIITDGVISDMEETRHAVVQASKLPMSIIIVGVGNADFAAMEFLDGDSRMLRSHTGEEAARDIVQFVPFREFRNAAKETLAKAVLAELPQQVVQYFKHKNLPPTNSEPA", "values": [
      {"measurement": "probe-labelled cysteine peptide fold change", "setting": "10 µM", "value": -0.22},
      {"measurement": "probe-labelled cysteine peptide fold change", "setting": "50 µM", "value": -0.165}
    ]},
    {"target": "DNAJA1_P31689_271_RGEDLFMCMDIQLVEALCGFQK (UniProt P31689)", "values": [
      {"measurement": "probe-labelled cysteine peptide fold change", "setting": "10 µM", "value": -0.021},
      {"measurement": "probe-labelled cysteine peptide fold change", "setting": "50 µM", "value": 0.281}
    ]},
    {"target": "DHX37_Q8IY37_616_LCVVATNVAETSLTIPGIK (UniProt Q8IY37)", "values": [
      {"measurement": "probe-labelled cysteine peptide fold change", "setting": "10 µM", "value": -0.0366},
      {"measurement": "probe-labelled cysteine peptide fold change", "setting": "50 µM", "value": 0.0989}
    ]},
    {"target": "DHRS7_Q9Y394_233_TELATYPGIIVSNICPGPVQSNIVENSLAGEVTK (UniProt Q9Y394)", "values": [
      {"measurement": "probe-labelled cysteine peptide fold change", "setting": "10 µM", "value": -0.0824},
      {"measurement": "probe-labelled cysteine peptide fold change", "setting": "50 µM", "value": 0.0763}
    ]},
    {"target": "CORO7_P57737_691_IVWVCDGR (UniProt P57737)", "values": [
      {"measurement": "probe-labelled cysteine peptide fold change", "setting": "10 µM", "value": 0.154},
      {"measurement": "probe-labelled cysteine peptide fold change", "setting": "50 µM", "value": 0.334}
    ]},
    {"target": "DDX60L_Q5H9U9_502_CHVDEQSR (UniProt Q5H9U9)", "sequence (Q5H9U9 whole entry, looked up)": "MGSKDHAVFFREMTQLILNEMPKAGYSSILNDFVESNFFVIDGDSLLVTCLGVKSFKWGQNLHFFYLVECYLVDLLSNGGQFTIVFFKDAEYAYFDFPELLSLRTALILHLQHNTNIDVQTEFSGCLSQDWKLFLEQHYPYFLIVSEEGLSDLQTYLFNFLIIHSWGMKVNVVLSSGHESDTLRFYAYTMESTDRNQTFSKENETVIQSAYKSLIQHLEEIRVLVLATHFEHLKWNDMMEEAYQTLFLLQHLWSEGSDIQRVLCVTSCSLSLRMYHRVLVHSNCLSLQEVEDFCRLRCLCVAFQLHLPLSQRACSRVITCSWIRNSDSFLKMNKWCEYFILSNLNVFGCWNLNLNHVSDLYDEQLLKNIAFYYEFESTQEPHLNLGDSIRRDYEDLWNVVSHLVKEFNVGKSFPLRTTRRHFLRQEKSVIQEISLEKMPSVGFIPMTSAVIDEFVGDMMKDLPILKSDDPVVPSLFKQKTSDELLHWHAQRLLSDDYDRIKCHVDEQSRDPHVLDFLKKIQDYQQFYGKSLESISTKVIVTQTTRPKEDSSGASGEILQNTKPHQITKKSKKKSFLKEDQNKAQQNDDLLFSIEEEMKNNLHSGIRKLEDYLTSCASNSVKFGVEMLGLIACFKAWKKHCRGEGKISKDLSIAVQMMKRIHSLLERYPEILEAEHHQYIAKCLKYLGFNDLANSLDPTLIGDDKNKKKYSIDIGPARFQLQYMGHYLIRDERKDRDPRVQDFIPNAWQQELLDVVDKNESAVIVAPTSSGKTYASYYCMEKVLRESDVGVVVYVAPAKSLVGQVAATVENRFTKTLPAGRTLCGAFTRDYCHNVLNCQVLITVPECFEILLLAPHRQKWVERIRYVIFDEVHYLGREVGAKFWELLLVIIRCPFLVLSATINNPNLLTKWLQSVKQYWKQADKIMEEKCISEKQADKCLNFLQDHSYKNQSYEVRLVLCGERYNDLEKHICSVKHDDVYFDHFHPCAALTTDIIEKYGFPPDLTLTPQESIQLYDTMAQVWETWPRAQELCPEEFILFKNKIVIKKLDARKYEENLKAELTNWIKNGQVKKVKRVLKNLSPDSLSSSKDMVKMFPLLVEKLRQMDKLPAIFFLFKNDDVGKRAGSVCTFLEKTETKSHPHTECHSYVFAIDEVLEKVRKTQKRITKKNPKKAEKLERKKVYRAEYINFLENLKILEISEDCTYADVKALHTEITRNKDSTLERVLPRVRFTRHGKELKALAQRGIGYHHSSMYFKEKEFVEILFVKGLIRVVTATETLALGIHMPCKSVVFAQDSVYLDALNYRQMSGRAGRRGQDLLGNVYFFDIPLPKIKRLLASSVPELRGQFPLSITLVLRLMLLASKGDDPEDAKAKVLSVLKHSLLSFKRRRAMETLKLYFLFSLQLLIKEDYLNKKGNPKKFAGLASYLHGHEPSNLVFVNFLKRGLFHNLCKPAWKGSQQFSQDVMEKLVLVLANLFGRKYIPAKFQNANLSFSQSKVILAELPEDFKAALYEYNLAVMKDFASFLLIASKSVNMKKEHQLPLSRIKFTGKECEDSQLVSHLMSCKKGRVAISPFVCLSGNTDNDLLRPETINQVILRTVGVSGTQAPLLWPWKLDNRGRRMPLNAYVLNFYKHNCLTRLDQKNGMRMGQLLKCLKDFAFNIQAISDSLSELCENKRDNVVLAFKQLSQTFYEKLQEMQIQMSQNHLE", "values": [
      {"measurement": "probe-labelled cysteine peptide fold change", "setting": "10 µM", "value": -0.013},
      {"measurement": "probe-labelled cysteine peptide fold change", "setting": "50 µM", "value": -0.526}
    ]},
    {"target": "DYNC1H1_Q14204_1977_MLSAVSQQVQCIQEALREHSNPNYDK (UniProt Q14204)", "values": [
      {"measurement": "probe-labelled cysteine peptide fold change", "setting": "10 µM", "value": -0.708},
      {"measurement": "probe-labelled cysteine peptide fold change", "setting": "50 µM", "value": -0.193}
    ]},
    {"target": "DDX21_Q9NR30_539_TGVCICFYQHK (UniProt Q9NR30)", "values": [
      {"measurement": "probe-labelled cysteine peptide fold change", "setting": "10 µM", "value": -0.0402},
      {"measurement": "probe-labelled cysteine peptide fold change", "setting": "50 µM", "value": -0.0081}
    ]},
    {"target": "DDX41_Q9UJV9_540_ACDESVLMDLK (UniProt Q9UJV9)", "values": [
      {"measurement": "probe-labelled cysteine peptide fold change", "setting": "10 µM", "value": -0.0247},
      {"measurement": "probe-labelled cysteine peptide fold change", "setting": "50 µM", "value": -0.111}
    ]},
    {"target": "DNM1L_O00429_300_LLMHHIRDCLPELK (UniProt O00429)", "values": [
      {"measurement": "probe-labelled cysteine peptide fold change", "setting": "10 µM", "value": -0.355},
      {"measurement": "probe-labelled cysteine peptide fold change", "setting": "50 µM", "value": -0.178}
    ]},
    {"target": "DNAJC10_Q8IXB1_161_EFDAAVNSGELWFVNFYSPGCSHCHDLAPTWR (UniProt Q8IXB1)", "values": [
      {"measurement": "probe-labelled cysteine peptide fold change", "setting": "10 µM", "value": 0.476},
      {"measurement": "probe-labelled cysteine peptide fold change", "setting": "50 µM", "value": -0.235}
    ]},
    {"target": "CTNNBL1_Q8WYA6_370_VLDHAMIGPEGTDNCHK (UniProt Q8WYA6)", "values": [
      {"measurement": "probe-labelled cysteine peptide fold change", "setting": "10 µM", "value": -0.0184},
      {"measurement": "probe-labelled cysteine peptide fold change", "setting": "50 µM", "value": -0.103}
    ]},
    {"target": "CPSF4_O95639_162_RVICVNYLVGFCPEGPSCK (UniProt O95639)", "values": [
      {"measurement": "probe-labelled cysteine peptide fold change", "setting": "10 µM", "value": -0.292},
      {"measurement": "probe-labelled cysteine peptide fold change", "setting": "50 µM", "value": 0.0715}
    ]},
    {"target": "DLD_P09622_484_VCHAHPTLSEAFR (UniProt P09622)", "values": [
      {"measurement": "probe-labelled cysteine peptide fold change", "setting": "10 µM", "value": 0.111},
      {"measurement": "probe-labelled cysteine peptide fold change", "setting": "50 µM", "value": -0.123}
    ]},
    {"target": "DGKZ_Q13574_876_EASVPLGTVVVPGDSDLELCR (UniProt Q13574)", "values": [
      {"measurement": "probe-labelled cysteine peptide fold change", "setting": "10 µM", "value": 0.514},
      {"measurement": "probe-labelled cysteine peptide fold change", "setting": "50 µM", "value": 0.581}
    ]}
  ]
}
